CHT PAM = human CHT allosteric activation | CHT-expressing cells, membrane potential dye, choline EC20; stronger effect = higher value; LV-AA mutant CHT in HEK293 cells | B-score at 10 µM | 310,000 compounds, 0.49% hits | AID 488977;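 active = initial fluorescence not abnormally high and integrated response B-score, plate-corrected, over 3 SD above library mean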
MEKK2 mut-MEK5 = signal of MEK5 binding to mutant human MEKK2 PB1 domain. bead flow cytometry, Alexa488-MEK5 binding to MEKK2 mutant. percent response, % at 10 µM. 290,000 compounds, 0.35% hits; in the data active = percent response above about 24%, passing the limit was not always enough
MEKK3 PB1 HTS = MEKK3-MEK5 PB1 interaction, increase or decrease. AID 1529. binding response (% of control), % at 10 µM. 290,000 compounds, 1.4% hits. Q99759. bead-based flow cytometry, Alexa488-MEK5 binding to MEKK3; actives lie on both sides; 0 = blocked by unlabeled MEK5, 100 = vehicle;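 active = binding response more than 3 SD above or below the average of its plate-row segment, actives on both sides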;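 also: Alexa488 bead fluorescence after subtracting the streptavidin-only scavenger bead signal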
Target sequence (Q99759 whole entry, looked up): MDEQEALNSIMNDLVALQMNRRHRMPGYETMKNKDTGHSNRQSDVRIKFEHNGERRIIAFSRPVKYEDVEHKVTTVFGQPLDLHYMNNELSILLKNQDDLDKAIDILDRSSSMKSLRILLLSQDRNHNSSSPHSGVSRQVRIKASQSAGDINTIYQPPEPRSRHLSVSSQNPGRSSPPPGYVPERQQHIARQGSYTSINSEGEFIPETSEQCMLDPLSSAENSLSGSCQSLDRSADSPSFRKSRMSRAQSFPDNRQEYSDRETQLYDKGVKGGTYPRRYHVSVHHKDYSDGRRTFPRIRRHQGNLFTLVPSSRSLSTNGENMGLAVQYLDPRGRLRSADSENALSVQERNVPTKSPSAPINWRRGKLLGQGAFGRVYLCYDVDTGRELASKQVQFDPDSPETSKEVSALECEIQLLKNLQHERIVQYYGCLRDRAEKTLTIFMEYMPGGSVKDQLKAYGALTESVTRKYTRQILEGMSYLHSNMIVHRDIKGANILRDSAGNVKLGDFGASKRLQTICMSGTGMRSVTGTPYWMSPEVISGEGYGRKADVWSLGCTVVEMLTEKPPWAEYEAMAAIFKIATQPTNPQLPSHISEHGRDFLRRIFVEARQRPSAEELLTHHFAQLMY
CHT inh = inhibitors of human choline transporter CHT | Q9GZV3 | CHT-expressing cells, membrane potential dye, choline response; stronger effect = lower value | B-score at 10 µM | 310,000 compounds, 0.86% hits | AID 488975;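 active = B-score over 3 SD under the library average, and starting fluorescence ratio not unusually high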;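 also: choline stimulus applied at its EC90 after an EC20 pre-addition; B-score computed on integrated fluorescence ratio after choline addition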
SUMO Mot1 rescue = blocks SUMOylation pathway, rescuing yeast Mot1-301 growth; S. cerevisiae Mot1-301 growth rescue, ATP luminescence, 38.5C; percent above DMSO median, 100 means doubled; growth rescue, % at 18.8 µM; 320,000 compounds, 1% hits; AID 2716;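 active = every valid replicate shows activation above 250% relative to neutral control wells; inactive = the rest, any valid replicate at or below 250%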
MEKK2 WT-MEK5 = raises or lowers MEK5 binding to wildtype human MEKK2 PB1 domain | AID 1531 | binding response (% of control), % at 10 µM | Q9Y2U5 | 290,000 compounds, 1.1% hits | bead flow cytometry, Alexa488-MEK5 binding to MEKK2 WT; actives lie on both sides; in the data active = binding response below about 67% or above about 130%
Yeast Mot1 SUMO = SUMO pathway inhibitors in yeast Mot1-301 growth; shares compounds with SUMO Mot1 rescue; S. cerevisiae Mot1-301 galactose growth, ATP luminescence, 24 h; -100 = growth of slx-deleted rescue strain; growth activity, percent, % at 42 µM; 2,300 tested, under 10 active; AID 493004;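 active = Signal drops as the depositor expects, and the fitted half-maximal dose is no more than ten times the top valid tested dose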;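 also: more negative values mean stronger growth rescue toward the control strain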
Numbers stand for hits; 0 = inactive; - = no result shown; + = active, no number; ! = a repeat was not active. Only some compounds are listed: those with a hit (about 4.1% of all), similar ones and a draw of the others.

SMILES	CHT PAM	MEKK2 mut-MEK5	MEKK3 PB1 HTS	CHT inh	SUMO Mot1 rescue	MEKK2 WT-MEK5	Yeast Mot1 SUMO
O=C(CSc1ncn[nH]1)Nc1cccc(S(=O)(=O)N2CCCCCC2)c1	0	0	0	0	499	0	0
COc1ccccc1CNC(=O)C1CCC(=O)N1C(C)C (stereo not drawn)	0	0	0	0	595	0	0
O=C(CCS(=O)(=O)c1ccc(Br)s1)NCc1ccccc1	0	0	0	0	737	0	0
COc1ccc(C2=CSC3=NCCN23)cc1Cl	0	0	0	0	0	0	-
CCOC1(OCC)C(c2ccc(Cl)cc2)C(C#N)(C#N)C1(OCC)OCC (stereo not drawn)	0	-	-	0	494.6	-	0
N#Cc1cc2c(nc1SCc1cccnc1)CCC2	0	0	0	0	+	0	0
O=C(N/N=C\c1cccc(Cl)c1)c1n[nH]c2c1CCCC2	0	0	0	0	0	0	-
CCCc1ccc(OCc2ccc(C(=O)O)o2)c(OC)c1	0	0	0	0	0	0	-
COc1cc2c(=O)n(CCC(=O)NCC3CCCO3)c(=O)n(CC(=O)Nc3ccccc3C)c2cc1OC (stereo not drawn)	0	0	0	0	444	0	0
Cc1ccc(NC(=S)NC(NC(=O)c2ccccc2C)C(Cl)(Cl)Cl)c(C)c1 (stereo not drawn)	0	0	0	0	627	0	0
CCN1CCN(C(c2ccccc2)c2nnnn2Cc2ccc3c(c2)OCO3)CC1 (stereo not drawn)	0	0	0	0	0	0	-
Cc1ccc(S(=O)(=O)N2c3ccc(S(N)(=O)=O)cc3CC2C)cc1 (stereo not drawn)	0	0	0	0	+	0	0
Cc1ccccc1NC(=O)c1c2c(nc3ccccc13)CCC2	0	0	0	0	0	0	-
COc1ccc(NC(=O)CCC(=O)OCC(=O)c2ccc(Oc3ccc([N+](=O)[O-])cc3)cc2)cc1	0	0	0	0	0	0	-
COc1cc(C(C2=C(O)CC(C)(C)CC2=O)C2C(=O)CC(C)(C)CC2=O)cc(OC)c1OC (stereo not drawn)	0	0	0	0	658	0	0
CCN(C(=O)Nc1ccccc1OC)c1c(N)n(Cc2ccccc2)c(=O)[nH]c1=O	0	0	0	0	471	0	0
CC(Oc1ccc([N+](=O)[O-])cc1)C(=O)NCCCN1CCOCC1 (stereo not drawn)	0	0	0	0	505	0	0
CN1/C(=C\C(=O)COC(=O)c2ccc([N+](=O)[O-])o2)C(C)(C)c2ccccc21	0	0	0	0	428	0	0
COc1cc(COc2ccc3c(C)c(CC(=O)O)c(=O)oc3c2C)cc(OC)c1OC	0	0	0	0	628	0	0
Cn1cccc1CC(=O)N/N=C/c1cccc([N+](=O)[O-])c1	0	0	0	0	409	0	0
COc1ccc(C(C)(C)C)cc1NC(=O)COC(=O)c1ccc([N+](=O)[O-])o1	0	0	0	0	0	0	-
Cc1occc1C(=O)NNC(=O)c1ccccc1F	0	0	0	0	0	0	-
COc1cc(/C=N/NC(=O)c2cccnc2)ccc1OCC(=O)N1CCOCC1	0	0	0	0	768	0	0
CCn1c(SCC(=O)NC2CCCCC2)nnc1C(C)NC(=O)c1ccccc1F (stereo not drawn)	0	0	0	0	+	0	0
CC(C(=O)NCCN1CCOCC1)(c1ccccc1)c1ccccc1	0	0	0	0	667	0	0
SMILES	CHT PAM	MEKK2 mut-MEK5	MEKK3 PB1 HTS	CHT inh	SUMO Mot1 rescue	MEKK2 WT-MEK5	Yeast Mot1 SUMO
CCOc1ccc(S(=O)(=O)N2CCC(C(=O)NCCc3ccc(OC)c(OC)c3)CC2)cc1	0	0	0	0	0	0	-
CCN(CC)c1nc2c(c(=O)[nH]c(=O)n2C)n1CCOc1ccccc1	0	0	0	0	710	0	0
Cc1ccc(-c2[nH]ncc2CNCCc2cnn(-c3ccccc3)c2)cc1C	0	0	0	0	923	0	0
CC(N=C(NC#N)Nc1ccncc1)C(C)(C)C (stereo not drawn)	0	0	0	0	798!	0	0
CC(C)[C@H]1COC(NC2=N[C@@H](C(C)C)CO2)=N1	0	0	0	0	0	0	-
O=C(NCc1ccco1)C1CC(c2ccc(Cl)cc2)=NO1 (stereo not drawn)	0	0	0	0	0	0	-
CCN1C(=S)N[C@@H](c2cccs2)C(C(=O)OC)=C1C	0	0	0	0	896	0	0
CCOC(=O)c1cnc2ccc(Cl)cc2c1N1CCN(C)CC1	0	0	0	0	616	0	0
COc1ccc2c(c1)OC[C@H]1[C@H]2N2C(=O)c3cc(OC)c(OC)cc3NC(=O)[C@@]2(C)[C@H]1c1ccccc1	0	-	-	0	485	-	0
CCOC(=O)/C=C/[C@H]1CCc2cccc(C)c2O1	-	-	-	-	0	-	-
Cc1nc(SC(C)C(=O)NCC2CCCO2)c2cc(-c3ccccc3)sc2n1 (stereo not drawn)	0	-	-	0	0	-	-
Cc1cc(=O)n(Cc2ccccc2)c(O)c1C#N	0	0	0	0	0	0	-
CN(c1ccccc1)S(=O)(=O)c1ccc(C(=O)NCC2CCCO2)cc1 (stereo not drawn)	0	0	0	0	451.4	0	0
COc1ccc(-n2c(=S)[nH]c3cc(C(=O)Nc4ccc(C)c(F)c4)ccc3c2=O)c(OC)c1	0	0	0	0	0	0	-
C=CCn1c(C)nc2c(sc3nc4c(cc32)COC(C)(C)C4)c1=O	0	0	0	0	0	0	-
COc1cccc(N2CCN(S(=O)(=O)c3ccc4c(c3)NC(=O)C(C)C(=O)N4)CC2)c1 (stereo not drawn)	0	0	0	0	0	0	-
O=S(=O)(NCCO)c1cccc2cccnc12	0	0	0	0	0	0	-
C=CCn1c(CC(C)(C)C)nc2ccccc21	0	0	0	0	0	0	-
CCCn1c(SC(C)C(=O)N2CCOCC2)nc2ccc(Br)cc2c1=O (stereo not drawn)	0	-	-	0	-	-	-
Cc1ccc(Nc2nc(N)nc(COC(=O)C3=COCCO3)n2)cc1	-	-	-	-	0	-	-
O=C(O)/C=C\C(=O)Nc1ccc(F)c(F)c1F	0	0	0	0	0	0	-
COc1ccc(-c2noc(=O)[nH]2)cc1	0	0	0	0	0	0	-
CCC(=O)Nc1c(C#N)c2nc3ccccc3nc2n1C1CCCCC1	0	0	0	0	0	0	-
